# Measurements published in PubChem BioAssay AID540253 (National Center for Advancing Translational Sciences (NCATS), 2011).
# Among all 340,000 compounds or so, about 240 (0.071%) were called active. Where a call stands in place of a potency, no number is given. This is one part of a sample in which actives are shown more often than they occur. Calls come from the whole dose curve.
# Biological target: Snurportin-1 (Homo sapiens) + GTP-binding nuclear protein Ran (Homo sapiens) + Importin subunit beta-1 (Homo sapiens) (UniProt O95149+P62826+Q14974)
# Test: qHTS Assay for Inhibitors of RanGTP induced Rango (Ran-regulated importin-beta cargo) - Importin beta complex dissociation; note: nearly all actives have a fitted effect of over 45% in size
# Settings: Biochemical FRET Rango-importin beta; series mostly up to 46.1 µM
# From the text: NIH Molecular Libraries Probe Production Centers Network [MLPCN] NIH Chemical Genomics Center [NCGC] MLPCN Grant: R03 MH090808-01A1 Assay Submitter (PI): Petr Kalab NCGC Assay Overview: The small GTPase Ran regulates transport of macromolecules between the nucleus and the cytoplasm (nuclear transport) and has important functions in mitotic spindle assembly, nuclear envelope (NE) formation and nuclear pore complex (NPC) assembly. RanGTP gradient is thought to promote spindle assembly by providing a spatial clue to microtubule nucleation and Aurora A activation. Because the localized release and binding of importin alpha cargos relays this spatial clue to SAFs, inhibitors of the Rango - importin beta complex can then be used in further understanding their role in cell cycle specifically in mitosis progression. […] Activation of Aurora A has been linked to different types of cancer and a number of Aurora kinase inhibitors are being developed as potential canter therapeutics; therefore, identified inhibitors of this complex could be developed into potential anti-mitotic probes for cancer treatment. Purified recombinant proteins Rango - importin beta and RanGTP-RCC1 stock premixes were provided by the assay submitter. The assay used a fluorescence resonance energy transfer (FRET) Rango biosensor that contains the IBB of human snurportin 1 flanked by yellow fluorescent protein (EYFP) at the amino terminus and cerulean CFP10 at the carboxy terminus. […] RanGTP binding to the complex (in the presence of RCC1) releases the Rango from the complex. The flexibility of the IBB in the freed Rango allows the donor - acceptor fluorophores to interact, resulting in a high FRET signal. Inhibitors will therefore be identified based on the ability to interfere with the FRET signal increase. DMSO treated and no RanGTP-RCC1 (buffer only) wells were used as negative and positive controls respectively. FRET readings were obtained at two time points. FRET reading prior to importin beta addition (pre-read) were used flag potential compound interference; FRET reading after importin beta addition (post-read) were used to identify inhibitors.
# NCGC Assay Protocol Summary: Two and a half uL/well of Rango- importin beta premix solution (0.1 uM Rango, 0.25 uM importin beta, 1x PBS, 1mM DTT, 0.02% Tween-20, 0.1% BSA final concentrations) was dispensed into 1536-well assay plates (Greiner, solid black medium-binding plates) with Aurora Discovery BioRAPTR Flying Reagent Dispenser (FRD; Beckton-Dickenson). Compound solution (23 nL) was transferred to the assay plate using Kalypsys pin tool equipped with a 1536-pin tool and incubated at room temperature for 5 min followed by a FRET pre-read using the PerkinElmer Envision plate reader. Two and a half uL/well of RanGTP-RCC1 premix solution (0.6 uM Ran, 2mM GTP, 0.2 uM RCC1, 1x PBS, 1mM DTT, 0.02% Tween-20, 0.1% BSA final concentrations) were then added and incubated at room temperature giving a final reaction volume of 5uL. After 45min FRET post-read was obtained via the Envision plate reader using the same optics and settings as the pre-read (CFP/YFP optimized dual optical module D450/D505; excitation mirror CFP 430/24 nm; and emission filters CFP 486/10 nm and YFP 530/10 nm).
# Potency is the fitted concentration of half-maximal effect.
row,SMILES,Potency
1,COc1cc2c(cc1OC)C1C(=O)c3cc(OS(C)(=O)=O)c(OC)cc3C1N(C)C2=O (configuration not stated),inactive
2,CC(C)Sc1nc(N)nc2c1ncn2C1OC(CO)C(O)C1O (configuration not stated),inactive
3,CSc1ncnc2c1ncn2CC(=O)C1CCC2C3CCC4=CC(=O)CCC4(C)C3CCC12C (configuration not stated),inactive
4,O=C(NCC1CCCCC1)NCC1CCCCC1,inactive
5,Cn1c(CNC(=O)C(C)(C)C)nc2ccccc21,inactive
6,O=C(O)C(c1cccs1)C1(O)CCCCC1 (configuration not stated),inactive
7,Cc1cc(NC(=O)c2cc3ccccc3o2)no1,inactive
8,Cc1ccc(-c2csc(C(C#N)=C(O)CN3CCN(C(=O)c4ccco4)CC3)n2)cc1,inactive
9,CC(=O)OCC(=O)C1(O)CCC2C3CC(C)C4=CC(=O)CCC4(C)C3C(O)CC21C (configuration not stated),inactive
10,O=C(CC1CCCCC1)NCc1ccco1,inactive
11,Nc1ccc2c(c1)C(O)c1ccc(Cl)cc1-2 (configuration not stated),inactive
12,CCOc1ccc(/C=C(/C#N)c2nnc(N3CCOCC3)n2-c2ccccc2)cc1OC,inactive
13,O=C(NCCc1ccccc1)c1c[nH]c2ccc(F)cc2c1=O,inactive
14,O=C(c1cccc(S(=O)(=O)N2CCCCCC2)c1)N1CCN(Cc2ccccc2)CC1,inactive
15,COc1ccc2c(c1)C(=O)CC(c1ccccc1)O2 (configuration not stated),inactive
16,CC(C)CN1CC(C)C(=O)N(c2ccccc2)C1=S (configuration not stated),inactive
17,CC(=O)N1CCc2ccc(N)cc21,inactive
18,Nc1ccc2[nH]c(=S)sc2c1,inactive
19,NC(=O)c1ncn([C@@H]2O[C@H](CN=C3NS(=O)(=O)c4ccccc43)[C@@H](O)[C@H]2O)n1,inactive
20,O=c1[nH]c2c(c(=O)n1-c1ccccc1)CCO2,inactive
21,CC(C)c1cc(N=O)cc(C(C)C)c1O,inactive
22,CC(=O)c1cccc(-c2ccc(CN3C(CC(C)C)C(=O)N(Cc4cn(CC5CCCCC5)nn4)CCS3(=O)=O)cc2)c1 (configuration not stated),inactive
23,C[C@@H]1ON(C)[C@H]2C[C@H]3c4cc(N5CCN(C)CC5)ccc4CCN3C(=O)[C@@H]12,inactive

row,SMILES,Potency
1,CN(CCc1ccccc1)C(=O)c1cccc(NC(=O)Cc2cccc(NC(=O)C3CCCN(C(=O)CCc4ccccc4)C3)c2)c1 (configuration not stated),inactive
2,CCN1C[C@@H]2[C@@H]3C(=O)N(C)C(=O)[C@@H]3[C@](C)(C1=O)N2C(=O)c1ccccc1,inactive
3,O=C(Cc1ccc([N+](=O)[O-])cc1)NCCc1ccc2c(c1)OCO2,inactive
4,O=S1(=O)CCOC[C@H](Cc2ccccc2)N1Cc1ccccc1Br,inactive
5,CN(C(=O)c1cccc(NC(=O)Cc2ccc(NC(=O)C3CCCN(C(=O)C4CCCC4)C3)cc2)c1)C1CCC1 (configuration not stated),inactive
6,O=C1c2ccccc2C(=O)C1C(=O)C1CC1,inactive
7,Cc1cccc(NS(=O)(=O)c2ccc([N+](=O)[O-])cc2)n1,inactive
8,CCN(CC)S(=O)(=O)c1cccc(NC(=O)c2ccc(S(=O)(=O)N3CCCC3)cc2)c1,inactive
9,CCCCN(C(=O)CSCc1ccc(C)cc1)c1c(N)n(Cc2ccccc2)c(=O)[nH]c1=O,inactive
10,Cc1cc(NC(=O)C(C)SCC(=O)Nc2cccc(S(=O)(=O)N3CCCCCC3)c2)no1 (configuration not stated),inactive
11,COc1ccccc1N(CC(=O)Nc1c(C)n(C)n(-c2ccccc2)c1=O)S(=O)(=O)c1ccccc1,inactive
12,NC1=NOC(=O)C1C1CCCCC1 (configuration not stated),inactive
13,Cn1c(N)cc(=O)n(C)c1=S,inactive
14,CCCN(CCC)S(=O)(=O)c1cc2c(cc1Br)CCN2C(=O)CC,inactive
15,O=C1/C(=C\c2ccc([N+](=O)[O-])cc2)CS(=O)(=O)C/C1=C/c1ccc([N+](=O)[O-])cc1,inactive
16,COC[C@@H]1NS(=O)(=O)c2ccc(Br)cc2O[C@H]1c1ccccc1,inactive
17,O=C(c1ccc2c(c1)C(=O)N(Cc1ccncc1)C2=O)N1CCN(S(=O)(=O)c2ccc(OC(F)(F)F)cc2)CC1,inactive
18,Cn1c(=S)sc2ccc3ccccc3c21,inactive
19,Cc1cc([N+](=O)[O-])c(=O)[nH]c1C,inactive
20,CCCC(O)(c1ccccc1)C(c1ccccc1)c1ccccn1 (configuration not stated),inactive
21,O=C(O)c1ccc([N+](=O)[O-])cc1Sc1ccsc1,inactive
22,COc1ccc(N)c(C)c1,inactive
23,Cc1nc(N)nc(SCc2ccc([N+](=O)[O-])cc2)c1N,inactive

row,SMILES,Potency
1,CCC(=O)N1CCc2cc(Br)c(S(=O)(=O)NCCN3CCCCC3CC)cc21 (configuration not stated),inactive
2,O=c1nc(NO)ccn1C1CCCO1 (configuration not stated),inactive
3,COC1=CC(=O)OC(c2ccc(OC)cc2)C1 (configuration not stated),inactive
4,CC(=NNC(=S)N1CCCCCC1)c1ccccn1,inactive
5,CCCN(C(=O)COC(=O)CNS(=O)(=O)c1ccc(NC(C)=O)cc1)C1CCS(=O)(=O)C1 (configuration not stated),inactive
6,O=C(Cc1ccc(NC(=O)C2CCCN(C(=O)CCc3ccccc3)C2)cc1)Nc1ccc(C(=O)N2CCOCC2)cc1 (configuration not stated),inactive
7,CN(CCc1ccccc1)C(=O)c1cccc(NC(=O)Cc2cccc(NC(=O)C3CCCN(C(=O)C4CCC4)C3)c2)c1 (configuration not stated),inactive
8,CC(=O)CSc1nc(CCc2ccccc2)c(C#N)c(=O)[nH]1,inactive
9,Cn1c(-c2ccc(C(=O)c3ccccc3)s2)nc2ccccc21,8.2 µM [inconclusive] (active)
10,COc1cc(O)c2c(=O)c3c(O)c(O)ccc3oc2c1OC,inactive
11,C[C@@H]1NS(=O)(=O)c2cc(Cl)ccc2O[C@@H]1c1ccccc1,inactive
12,CCC1(C)COC(c2ccc(OC)c(OC)c2)OC1 (configuration not stated),inactive
13,C[n+]1cccc(C(=O)O)c1,inactive
14,NN=C(NN=Cc1ccccc1)c1ccccc1,inactive
15,COC(=O)Cc1c(-c2[nH]c3ccccc3c2CC(=O)OC)[nH]c2ccccc12,inactive
16,O=c1[nH]c(=S)[nH]c(O)c1/C=C1\C=Nc2ccccc21,inactive
17,O=C(NN=Cc1ccccc1O)NN=Cc1ccccc1O,inactive
18,COC1=NC2=NCCN2C(OC)=N1,inactive
19,O=C(Cc1ccc(NC(=O)C2CCCN(C(=O)C3CCCCC3)C2)cc1)Nc1cccc(C(=O)N2CCCCC2)c1 (configuration not stated),inactive
20,Cc1cccc(CC2(O)C(=O)Nc3ccccc32)n1 (configuration not stated),inactive
21,Cc1ccc(OCCNC(=O)c2cccc(S(=O)(=O)N3CCN(Cc4ccccc4)CC3)c2)cc1,inactive
22,CSCCC(NC(=O)COc1ccccc1)C(=O)N1CCN(c2cccc(C(F)(F)F)c2)CC1 (configuration not stated),inactive
23,NC(CSC1(c2ccccc2)c2ccccc2-c2ccccc21)C(=O)O (configuration not stated),inactive

row,SMILES,Potency
1,COc1ccc2oc(N)nc2c1,inactive
2,COc1ccc(C(=O)Nc2cccc(/C=C(/CCC(=O)O)c3nc4ccccc4s3)c2)cc1,inactive
3,Cc1onc(-c2c(F)cccc2Cl)c1C(=O)Nc1cccc(S(=O)(=O)N2CCCCC2)c1,inactive
4,COc1cc2c(cc1OC)C(/C=C/c1ccco1)=NCC2,8.2 µM [inconclusive] (active)
5,O=C(/C=C/c1ccc([N+](=O)[O-])o1)NNC(=O)c1ccc(F)cc1,20.6 µM [inhibitor] (active)
6,NC(=O)c1ccc(N2CCCC2)nc1,inactive
7,CC1CCCN(C(=O)Cn2c(=O)oc3cc(S(=O)(=O)N4CCCCC4C)ccc32)C1 (configuration not stated),inactive
8,O=C(OCCOc1ccccc1Cl)c1cc(S(=O)(=O)N2CCCCC2)ccc1N1CCOCC1,inactive
9,CC(=O)OC1CCC2C3CCC4=C(CC(F)C(=O)C4)C3CCC12C (configuration not stated),inactive
10,COc1cccc2c1C(=O)c1c(O)c3c(c(O)c1C2=O)CC(O)(C(C)=NNC(=O)c1ccc(Cl)c(Cl)c1)CC3OC1CC(N)C(O)C(C)O1 (configuration not stated),inactive
11,O=C1OC(Cc2ccccc2)C(c2ccccc2)C1=O (configuration not stated),inactive
12,O=S(=O)(Cc1ccc(Cl)cc1Cl)c1ccc(Cl)cc1,inactive
13,O=[N+]([O-])c1ccc(NS(=O)(=O)c2ccccc2)c(Cl)c1,inactive
14,Cc1nc(N)nc(Cl)c1CCC1OCCO1,inactive
15,O=c1oc2ccccc2c(=O)c2ccccc12,inactive
16,CC(C)(C)C(=O)Nc1cccc(-c2ccc[nH]2)n1,inactive
17,C/C(=N\Nc1ccccc1)c1cccs1,inactive
18,CCOC(=O)C(CO)NC(=O)C1(NC(C)=O)CCCC1 (configuration not stated),inactive
19,O=C(NN=Cc1ccccc1)c1ccccc1,inactive
20,O=C(NNC(=O)c1ccccc1O)c1ccccc1O,inactive
21,Cc1cc(OCCCC(=O)Nc2cc(S(=O)(=O)N3CCOCC3)ccc2N2CCOCC2)ccc1Cl,inactive
22,S=C(Nc1ccccc1)Nc1ccc2ccccc2c1,inactive
23,O=C1CC(C(=O)O)NC(=S)N1 (configuration not stated),inactive

row,SMILES,Potency
1,CCOc1ccc(CCNC(=O)COC(=O)C2CCN(S(=O)(=O)c3ccccc3)CC2)cc1OCC,inactive
2,NC(=S)NN=C1CCCC(C(F)(F)F)C1 (configuration not stated),inactive
3,CC1CN(Cc2ccco2)C(=S)N(c2ccccc2)C1=O (configuration not stated),inactive
4,Cc1ccc(/C=C/C(=O)Nc2ccc([N+](=O)[O-])c(NC(=O)/C=C/c3ccc(C)o3)c2)o1,inactive
5,Cn1c(NC(=O)c2ccccc2)nc2ccccc21,inactive
6,O=C(CN1C(=O)/C(=C\c2ccc(C(F)(F)F)cc2)Sc2ccccc21)NCc1ccco1,11.6 µM [inconclusive] (active)
7,CCOC(=O)N(Cc1ccccc1)C1CC1,inactive
8,CC(NC(=O)c1ccccc1)C(=O)OCC(=O)Nc1cccc(S(=O)(=O)N2CCCC2)c1 (configuration not stated),inactive
9,Cc1[nH]c(N)nc(=S)c1CCCNc1ccccc1,inactive
10,CC(C)OC(=O)c1ccc(NCc2cc(O)ccc2O)cc1Cl,inactive
11,CSCCC(NC(=O)COc1ccccc1)C(=O)OCc1ccc(Cl)cc1 (configuration not stated),inactive
12,O=C(CCCCCN1C(=O)c2cccc3cccc(c23)C1=O)NCc1ccco1,inactive
13,Nc1ccc2c(c1)C(=Cc1cccnc1)c1ccccc1-2,inactive
14,COC1=CC(=O)OC(C)(c2ccccc2)C1 (configuration not stated),inactive
15,O=[N+]([O-])c1cc2ccccc2nc1-c1ccccc1,inactive
16,CC(C)=CCc1ccc(O)c(=O)cc1C(C)C,inactive
17,CCC(C)C1(C2CCCC2)NC(=O)NC1=O (configuration not stated),inactive
18,Cc1cccc(C2c3c(n(C)c(=O)n(C)c3=O)N=C3c4ccccc4C(=O)C32)c1 (configuration not stated),inactive
19,CN(C(=O)c1cccc(NC(=O)Cc2cccc(NC(=O)C3CCCN(C(=O)C4CC4)C3)c2)c1)C1CCC1 (configuration not stated),inactive
20,CN1CCC(N(C)C(=O)c2ccc(Cl)c(S(=O)(=O)Nc3ccc(Cl)cc3)c2)CC1,inactive
